Experimental findings from PubChem BioAssay (Tox21) are described below.

The structures appear in SMILES notation. Activity calls are given as the source filed them. Entries that show only a call come without a potency. The call rests on the fitted dose curve; in most records, active means well fitted curve in the direction sought with a large enough effect in the repeat runs; inconclusive means weak or mixed curves; inactive means flat fitted curve, though single readings scatter.
Tags describe the fitted curve by direction and shape or compound fluorescence and quenching.

The first test is described as follows: qHTS assay to test for compound auto fluorescence at 590 nm (red) in HepG2 cells (AID 720674). Conditions: HepG2 autofluorescence, red 540/590 nm, 1 h; series mostly up to 46 µM. The procedure, abridged:
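Fluorescence at 590 nm emission following 540 nm excitation was recorded from HepG2 wells one hour after compound transfer, with DMSO-only wells as vehicle and Rose Bengal sodium equivalency as the scale.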
For `CC(N)Cc1ccc2c(c1)OCO2` (stereo not drawn), the molecule was called inactive.
Still for that read-out and setting: with `CN1c2ccccc2C(NCCCCCCC(=O)O)c2ccc(Cl)cc2S1(=O)=O` (stereo not drawn) the entry was “inactive”; with `C[C@]12CC[C@@H]3c4ccc(OC(=O)N(CCCl)CCCl)cc4CC[C@H]3[C@@H]1CC[C@@H]2OP(=O)(O)O`, “inactive”; with `CC(=O)[C@@]1(O)CC[C@H]2[C@@H]3CCC4=CC(=O)CC[C@]4(C)C3(F)[C@@H](O)C[C@@]21C` (stereo partly drawn), “inactive”.

A further test can be described thus: qHTS assay to test for compound auto fluorescence at 535 nm (green) in HepG2 cells (AID 720675). The conditions noted are these: green autofluorescence 485/535 nm, 1 h; series mostly up to 46 µM. A general note: Quantitative high-throughput screening tests each substance at several concentrations.
As for `CC(C)=CCN1CC[C@]2(C)c3cc(O)ccc3C[C@H]1[C@H]2C`, the Potency entry was “inactive”.
Same read-out and setting: then `CN[C@@]1(c2ccccc2Cl)CCCCC1=O`, with “inactive”; and `CCNC1(c2cccs2)CCCCC1=O` (stereo not drawn), with “inactive”; and `CNC(C)CC1CCCCC1` (stereo not drawn), with “inactive”.
On to `CCC1(c2ccccc2)C(=O)NC(=O)N(C)C1=O` (stereo not drawn), for which the Potency result is “inactive”.
In the case of `COc1cc([C@@H]2c3cc4c(cc3[C@@H](O)[C@H]3COC(=O)[C@H]23)OCO4)cc(OC)c1O`, the Potency entry was “inactive”.
Still for that read-out and setting: then `CN1CC[C@@]23CCCC[C@@H]2[C@@H]1Cc1ccc(O)cc13`, with “inactive”; and `CNC(C)Cc1ccccc1` (stereo not drawn), with “inactive”.
With `CN[C@@H](C)Cc1ccccc1`, the Potency entry is “inactive”.
Take `CCCCNC(C)(C)[P+](=O)O`: the Potency entry was “inactive”.
The same measure, in the same setting: then `O=C1C[C@@H]2OCC=C3CN4CC[C@]56c7ccccc7N1[C@H]5[C@H]2[C@H]3C[C@H]46` (tested in a mixture with another compound), with “inactive”.
The same measure, in the same setting: with `O=c1ccc2cc(O[C@@H]3O[C@H](CO)[C@@H](O)[C@H](O)[C@H]3O)c(O)cc2o1` the entry was “inactive”; with `C/C=C(\CC)C(=O)NC(N)=O`, “inactive”; with `C[C@]12CCC(=O)C[C@@H]1CC[C@@H]1[C@@H]2CC[C@@]2(C)[C@H]1CC[C@]2(C)O`, “inactive”.
Still for that read-out and setting: then `Cc1nnc2n1-c1ccc(Cl)cc1C(c1ccccc1)=NC2`, with “inactive”; and `CCCSc1cc(OC)c(CCN)cc1OC`, with “inactive”.
Take `O=C(O)CCCO`: the Potency entry is “inactive”.
The same measure, in the same setting: with `Oc1ccc2c3c1O[C@H]1[C@@H](O)C=C[C@H]4[C@H](C2)NCC[C@@]341` the entry was “inactive”; with `O=P1(N(CCCl)CCCl)NC(OO)CCO1` (stereo not drawn), “inactive”; with `COC(=O)[C@H]1[C@@H](OC(=O)c2ccccc2)C[C@@H]2CC[C@H]1N2C`, “inactive”.
The same measure, in the same setting: then `O=C1CN=C(c2ccccc2)c2cc(Cl)ccc2N1`, with “inactive”; and `C=C[C@H]1CN2CC[C@H]1C[C@H]2[C@H](OC(=O)OCC)c1ccnc2ccc(OC)cc12`, with “inactive”.
Still for that read-out and setting: then `CCc1cc(OC)c(C[C@@H](C)N)cc1OC`, with “inactive”.
For the molecule `CC(C)[C@H]1C(=O)N2CCC[C@H]2[C@]2(O)O[C@](NC(=O)[C@@H]3C[C@@H]4c5cccc6[nH]cc(c56)C[C@H]4N(C)C3)(C(C)C)C(=O)N12`, the Potency entry is “inactive”.
Same read-out and setting: with `C[C@]12CC[C@H]3[C@@H](CCC4=C(Cl)C(=O)CC[C@@]43C)[C@@H]1CC[C@@H]2O` the entry was “inactive”.
Turning to `Clc1ccc(C(Cn2ccnc2)OCc2csc3c(Cl)cccc23)c(Cl)c1` (stereo not drawn), the Potency result was “inactive”.
The same measure, in the same setting: then `C[C@@H]1[C@@H]2Cc3ccc(O)cc3[C@@]1(C)CCN2CC1CC1`, with “inactive”.
On the same count and under the same terms, with `C[C@@H]1[C@H]2Cc3ccc(O)cc3[C@]1(C)CCN2C` the entry was “inactive”.
For the molecule `CC(C)C[C@H]1C(=O)N2CCC[C@H]2[C@]2(O)O[C@](NC(=O)[C@@H]3C[C@@H]4c5cccc6[nH]cc(c56)C[C@H]4N(C)C3)(C(C)C)C(=O)N12`, the Potency result was “inactive”.
As for `[H+].[H+].[Hg+2].[O-]B([O-])[O-].[c-]1ccccc1`, the Potency result is “inactive”.
Same read-out and setting: with `C=CCC1([C@@H](C)CCC)C(=O)NC(=O)NC1=O` the entry was “inactive”; with `c1ccc2c(c1)Sc1ccccc1N2C[C@@H]1CN2CCC1CC2`, “inactive”.
With `C[C@@H](Cc1ccccc1)NCCC(c1ccccc1)c1ccccc1`, the Potency result was “inactive”.
For `CC[C@H]1[C@@H]2C[C@H]3[C@@H]4N(C)c5ccccc5[C@]45C[C@@H](C2[C@H]5O)N3[C@@H]1O` (stereo partly drawn), the Potency entry is “inactive”.
For `CC(N)Cc1ccc2c(c1)OCO2` (stereo not drawn), the Potency entry is “inactive”.
Turning to `CN1c2ccccc2C(NCCCCCCC(=O)O)c2ccc(Cl)cc2S1(=O)=O` (stereo not drawn), the Potency result was “inactive”.
Take `CN[C@]1(c2ccccc2Cl)CCCCC1=O`: the Potency result was “inactive”.
Still for that read-out and setting: with `C[C@]12CC[C@@H]3c4ccc(OC(=O)N(CCCl)CCCl)cc4CC[C@H]3[C@@H]1CC[C@@H]2OP(=O)(O)O` the entry was “inactive”; with `CC(=O)[C@@]1(O)CC[C@H]2[C@@H]3CCC4=CC(=O)CC[C@]4(C)C3(F)[C@@H](O)C[C@@]21C` (stereo partly drawn), “inactive”.

Another test is described as follows: qHTS assay to test for compound auto fluorescence at 460 nm (blue) in HEK293 cells (AID 720678). Further: potency means the concentration at half of the fitted maximal effect. Conditions: blue autofluorescence 405/460 nm; series mostly up to 46 µM. An outline of the steps:
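Blue-channel (Ex/Em 405/460 nm) intensity measured in HEK293 cultures after overnight compound exposure at 37C; signal expressed relative to triamterene. Cells plated 2,000 per well in 10% dialyzed FBS medium and allowed 4-5 hr to attach.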
Turning to `CC(C)=CCN1CC[C@]2(C)c3cc(O)ccc3C[C@H]1[C@H]2C`, the Potency result was “inactive”.
Same read-out and setting: with `CN[C@@]1(c2ccccc2Cl)CCCCC1=O` the entry was “inactive”; with `CNC(C)CC1CCCCC1` (stereo not drawn), “inactive”; with `CCC1(c2ccccc2)C(=O)NC(=O)N(C)C1=O` (stereo not drawn), “inactive”.
As to `COc1cc([C@@H]2c3cc4c(cc3[C@@H](O)[C@H]3COC(=O)[C@H]23)OCO4)cc(OC)c1O`, the Potency result is “inactive”.
The same measure, in the same setting: with `CN1CC[C@@]23CCCC[C@@H]2[C@@H]1Cc1ccc(O)cc13` the entry was “inactive”; with `CNC(C)Cc1ccccc1` (stereo not drawn), “inactive”.
For `CN[C@@H](C)Cc1ccccc1`, the Potency entry is “inactive”.
With `CCCCNC(C)(C)[P+](=O)O`, the Potency result is “inactive”.
Same read-out and setting: then `O=C1C[C@@H]2OCC=C3CN4CC[C@]56c7ccccc7N1[C@H]5[C@H]2[C@H]3C[C@H]46` (tested in a mixture with another compound), with “inactive”.
With `O=c1ccc2cc(O[C@@H]3O[C@H](CO)[C@@H](O)[C@H](O)[C@H]3O)c(O)cc2o1`, the Potency is 10 µM [fluorescent] (active).
The same measure, in the same setting: then `C/C=C(\CC)C(=O)NC(N)=O`, with “inactive”; and `N#CC(C#N)=Cc1cc(O)c(O)c(O)c1`, with “inactive”; and `O=C(O)CCCO`, with “inactive”.
`Oc1ccc2c3c1O[C@H]1[C@@H](O)C=C[C@H]4[C@H](C2)NCC[C@@]341`: the Potency result was “inactive”.
The same measure, in the same setting: then `O=P1(N(CCCl)CCCl)NC(OO)CCO1` (stereo not drawn), with “inactive”; and `COC(=O)[C@H]1[C@@H](OC(=O)c2ccccc2)C[C@@H]2CC[C@H]1N2C`, with “inactive”.
The same measure, in the same setting: with `O=C1CN=C(c2ccccc2)c2cc(Cl)ccc2N1` the entry was “inactive”; with `C=C[C@H]1CN2CC[C@H]1C[C@H]2[C@H](OC(=O)OCC)c1ccnc2ccc(OC)cc12`, “inactive”.
For the molecule `CCc1cc(OC)c(C[C@@H](C)N)cc1OC`, the Potency result was “inactive”.
With `C[C@]12CC[C@H]3[C@@H](CCC4=C(Cl)C(=O)CC[C@@]43C)[C@@H]1CC[C@@H]2O`, the Potency entry was “inactive”.
With `C[C@@H]1[C@@H]2Cc3ccc(O)cc3[C@@]1(C)CCN2CC1CC1`, the Potency entry was “inactive”.
Still for that read-out and setting: with `C[C@@H]1[C@H]2Cc3ccc(O)cc3[C@]1(C)CCN2C` the entry was “inactive”.
The same measure, in the same setting: with `CC(C)C[C@H]1C(=O)N2CCC[C@H]2[C@]2(O)O[C@](NC(=O)[C@@H]3C[C@@H]4c5cccc6[nH]cc(c56)C[C@H]4N(C)C3)(C(C)C)C(=O)N12` the entry was “inactive”.
The same measure, in the same setting: with `c1ccc2c(c1)Sc1ccccc1N2C[C@@H]1CN2CCC1CC2` the entry was “inactive”.
Regarding `C[C@@H](Cc1ccccc1)NCCC(c1ccccc1)c1ccccc1`, the Potency result is “inactive”.
As to `CC[C@H]1[C@@H]2C[C@H]3[C@@H]4N(C)c5ccccc5[C@]45C[C@@H](C2[C@H]5O)N3[C@@H]1O` (stereo partly drawn), the Potency result is “inactive”.
`CN[C@]1(c2ccccc2Cl)CCCCC1=O`: the Potency result was “inactive”.
The same measure, in the same setting: with `C[C@]12CC[C@@H]3c4ccc(OC(=O)N(CCCl)CCCl)cc4CC[C@H]3[C@@H]1CC[C@@H]2OP(=O)(O)O` the entry was “inactive”; with `CC(=O)[C@@]1(O)CC[C@H]2[C@@H]3CCC4=CC(=O)CC[C@]4(C)C3(F)[C@@H](O)C[C@@]21C` (stereo partly drawn), “inactive”.
